Screens as filed in PubChem.
LmPK inh = qHTS Assay for Inhibitors of Leishmania Mexicana Pyruvate Kinase (LmPK); purified LmPK, Kinase-Glo ATP luminescence, 1 h; AID 1721, 2009; 0.37% of 290,000 active; Potency, µM (top dose mostly 57.5 µM), for inactives: at the highest dose activity change, negative = inhibition, usual class: inhibitors; Q27686
Target sequence (Q27686 whole entry, looked up): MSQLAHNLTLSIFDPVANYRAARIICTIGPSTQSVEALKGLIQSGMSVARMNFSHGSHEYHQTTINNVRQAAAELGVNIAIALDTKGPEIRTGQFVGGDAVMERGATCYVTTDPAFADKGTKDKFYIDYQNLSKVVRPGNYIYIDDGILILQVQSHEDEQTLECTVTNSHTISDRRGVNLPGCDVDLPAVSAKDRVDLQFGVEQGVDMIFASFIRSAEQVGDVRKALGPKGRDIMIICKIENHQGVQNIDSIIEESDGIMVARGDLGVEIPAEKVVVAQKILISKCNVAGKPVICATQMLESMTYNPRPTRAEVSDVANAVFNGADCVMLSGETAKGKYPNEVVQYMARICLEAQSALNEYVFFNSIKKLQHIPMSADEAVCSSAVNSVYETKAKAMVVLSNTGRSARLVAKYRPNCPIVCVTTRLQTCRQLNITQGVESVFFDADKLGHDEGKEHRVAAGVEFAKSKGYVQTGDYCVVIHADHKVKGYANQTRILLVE
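qHTS format; LmPK 0.1 nM; substrates PEP 0.5 mM and ADP 0.1 mM. One-hour room-temperature incubation, then coupled luciferase luminescence; 0.5 nM enzyme wells mark activation.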
AmpC inh no detg = qHTS Inhibitors of AmpC Beta-Lactamase (assay without detergent); P00811; AmpC nitrocefin hydrolysis, absorbance 480 nm, 0.0001% Triton; Potency, µM (titrated, usually from 57.1 µM), for the others: at the highest dose activity change, negative = inhibition, most hits filed as inhibitors; 0.52% of 330,000 active;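 also: plate controls were no compound for no effect and no enzyme for full effect; nearly all actives have a fitted effect of over 20% in size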
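20 mM phosphate pH 7.0 + 0.01% (detergent screen) or 0.0001% Triton X-100; 5.3 nM AmpC reagent; cpd preinc 15 min RT; nitrocefin (800 uM stock) to start; A480 q20 s × 4 min; Activity was normalised to no-enzyme and no-compound control wells.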
RE007 growth inh = qHTS Assay for Inhibitors of the HIV-1 protein Vpr | S. pombe RE007 Vpr strain, BacTiter-Glo ATP luminescence, 24 h | Potency, µM (doses to about 92.2 µM), inactives show top-dose activity change, negative = less growth, usual class: inhibitors | 0.21% of 360,000 active | AID 651644, 2012; active = well fitted falling curve with a large enough effect; inconclusive = small, poorly fitted or top-dose-only effect; inactive = no such curve, though single readings can be large or run the other way; also: nearly all actives have a fitted effect of over 50% in size
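Fission yeast RE007 carrying one integrated HIV-1 vpr copy, seeded at OD 0.01 in PMG+AL medium with 23 nL pinned compound. Grown 24 h at 30 degrees; viability read by BacTiter-Glo luminescence after 5 min.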
Giardia FBPA inh = qHTS Assay for Inhibitors of Fructose-1,6-bisphosphate Aldolase from Giardia Lamblia | A8B2U2 | purified Giardia FBPA | Potency, µM (series often up to 59.6 µM), for inactives: at the top dose activity, negative = inhibition, most hits filed as inhibitors | 0.71% of 290,000 active | AID 2451, 2010; also: nearly all actives have a fitted effect of over 55% in size
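Giardia FBPA (40 nM reagent) was preincubated 10 min at RT with compound (up to 57.5 uM final), then substrate plus GAPDH/TPI/NAD/arsenate coupling system with diaphorase/resazurin was added; resorufin fluorescence (525/598 nm) was read after 20 min.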
AmpC detergent = qHTS Inhibitors of AmpC Beta-Lactamase (assay with detergent) | AmpC hydrolysis of nitrocefin, absorbance 480 nm, 0.01% Triton | P00811 | Potency, µM (highest dose often 114 µM), for the others: at the top dose activity change, negative = inhibition, actives largely listed as inhibitors | 0.041% of 370,000 active | AID 485294, 2010;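 also: 0% = no-compound wells and -100% = no-enzyme wells; nearly all actives have a fitted effect of over 25% in size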
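20 mM phosphate pH 7.0 + 0.01% (detergent screen) or 0.0001% Triton X-100; 5.3 nM AmpC reagent; cpd preinc 15 min RT; nitrocefin (800 uM stock) to start; A480 q20 s × 4 min; Activity was normalised to no-enzyme and no-compound control wells.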
Tb PYK inh = qHTS of Trypanosoma Brucei Inhibitors; pyruvate kinase (Trypanosoma brucei), Q57TT1; TbPYK enzyme, Kinase-Glo Plus ATP luminescence, 45 min; Potency, µM (series often up to 76.8 µM), without a hit: at the top dose activity, negative = inhibition, actives largely listed as inhibitors; 0.12% of 410,000 active; AID 624173, 2012; also: nearly all actives have a fitted effect of over 50% in size
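Glycolytic pyruvate kinase of T. brucei was incubated with substrate, test compound and 130 uM ADP for 45 minutes at room temperature. Luminescent Kinase-Glo Plus signal was measured after 10 minutes.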
Active calls of the source: *; ? = inconclusive; · = no result shown; [ ] = remark or other dose. Only some compounds are listed: those with a hit (about 1.4% of all), similar ones and a draw of the others. Unless noted, calls follow the shape of the dose curve; as a rule, active = well fitted curve in the direction sought with a large enough effect; inconclusive = small, poorly fitted or top-dose-only effect, or another doubt; inactive = no such curve, though single readings can be large; an effect the other way counts as inactive or inconclusive. Unless noted, % is scaled to controls: 0 for no effect and ±100 for the full control effect; potency is read from the fitted curve at half-maximal effect.

SMILES	LmPK inh	AmpC inh no detg	RE007 growth inh	Giardia FBPA inh	AmpC detergent	Tb PYK inh
c1ccc(-c2nc(-c3cccnc3)n[nH]2)cc1	-12.1%	-41.3%	·	0.4%	-9.2%	·
C=CCOc1ccc2ccccc2c1/C=N/O	2.0%	-27.4%	31.6µM*	-0.5%	?	4.2%
CCCCCc1cc(O)c2c(c1)OC(C)(C)c1ccc(C)cc1-2	·	·	·	·	·	8.5%
COC(=O)c1ccc2c(c1O)C(=O)c1ccccc1C2=O	-1.1%	-0.1%	4.47µM*	?	2.2%	1.9%
Cc1ccc(NC(=O)Cn2ncc(Cl)c(Cl)c2=O)cc1S(=O)(=O)N1CCCCC1	·	3.98µM*	-3.0%	·	-1.6%	-1.8%
COc1cc(OC)cc(C(=O)NNC(=O)c2ccccn2)c1	-3.9%	-10.8%	-2.4%	1.6%	?	-12.1%
Cc1ccc(S(=O)(=O)N(C)C)cc1NC(=S)N(CCC#N)Cc1cccnc1	2.2%	-3.6%	-7.0%	0.3%	-1.9%	1.1%
O=C1c2ccccc2-c2nnc(-c3ccc(O)cc3)cc21	8.91µM*	-36.2%	-18.2%	-13.8%	2.7%	-18.3%
Cc1ccc(C)c(-n2sc3ccc(F)cc3c2=O)c1	·	-33.3%	?	·	-14.1%	?
Cc1c(Cl)cccc1-n1nc(C)c2c(C)cc(=O)n(CC(=O)N3CCCc4ccccc43)c21	·	·	·	·	-6.3%	3.4%
C/C(=N/NC(=O)c1ccccn1)c1ccco1	14.1µM*	-10.8%	-12.1%	·	-0.9%	?
CCC(=O)OC1[C@@H](N2CCCCC2)C[C@H]2[C@@H]3CC[C@H]4C[C@H](OC(C)=O)[C@@H](N5CCCCC5)C[C@]4(C)[C@H]3CC[C@]12C (stereo partly drawn)	·	·	·	·	·	0.0%
Cc1cc(/C(N)=N/OC(=O)c2ccc(Cl)cc2)no1	15.8µM*	-17.6%	-24.2%	7.4%	2.7%	-3.4%
Cn1c(C(=O)NCCCN2CCCCCC2)cc2c(=O)n(C)c3ccccc3c21	-1.0%	11.2µM*	1.8%	-5.7%	?	-2.4%
Cc1ccccc1N1C(=O)CC(Sc2nnc(-c3ccccc3)o2)C1=O (stereo not drawn)	-0.9%	-17.6%	?	3.3%	-13.8%	?
CCOC(=O)C1CCCN(C2CC(=O)N(c3ccc(C)cc3)C2=O)C1 (stereo not drawn)	-7.9%	-1.1%	?	2.5%	1.8%	0.4%
COC1=CC(=O)c2ccccc2C1=O	·	-8.7%	22.4µM*	·	·	-5.8%
CCN(CC)C1CC(=O)N(c2cccc(Cl)c2)C1=O (stereo not drawn)	-1.4%	-19.4%	5.62µM*	12.1%	-7.8%	-2.4%
Cc1ccc(Cn2c(=O)n(-c3cc(C)cc(C)c3)c(=O)c3oc4ccccc4c32)cc1	·	·	·	·	13.8%	2.2%
CN1CC[C@@]2(C)c3cc(O)ccc3N(C)C12 (stereo partly drawn)	·	·	·	2.81µM*	·	·
CCc1ccc(OCc2nc(-c3ccccn3)no2)c(Br)c1	?	?	-23.9%	1.2%	-9.6%	-0.6%
CNC(=S)N(Cc1ccc(OC)cc1)C1CC(=O)N(c2ccc(Cl)cc2)C1=O (stereo not drawn)	2.5%	9.7%	·	5.5%	?	-11.8%
O=C(NC1CCCC1)c1ccc(Cl)s1	-3.0%	-21.2%	-14.8%	·	-5.8%	-4.3%
Cc1ccc(OCCC(=O)OCC(=O)NC2CCCCC2)cc1	·	·	-22.9%	·	·	0.3%
CC[C@H]1OC(=O)C[C@@H](O)[C@H](C)[C@@H](O[C@@H]2O[C@H](C)C[C@H](N(C)C)[C@@H]2O)[C@@H](CC=O)C[C@@H](C)C(=O)/C=C\[C@]2(C)O[C@H]2[C@@H]1C	·	·	·	·	·	-6.8%
SMILES	LmPK inh	AmpC inh no detg	RE007 growth inh	Giardia FBPA inh	AmpC detergent	Tb PYK inh
O=C(Cn1c(=O)n(-c2ccc(Cl)cc2)c(=O)c2sc3ccccc3c21)NC1CCCCC1	·	·	·	·	16.2%	4.5%
CC[C@H](C)[C@H](NC(=O)[C@H](CO)NC(=O)[C@H](C)NC(=O)[C@H](C)NC(=O)[C@H](CCC(N)=O)NC(=O)[C@H](CCCCN)NC(=O)[C@H](CCCN=C(N)N)NC(=O)[C@@H](N)CS)C(=O)N[C@@H](CCCCN)C(=O)N[C@H](C(=O)N[C@@H](C)C(=O)N[C@H](C(=O)N[C@@H](CO)C(=O)O)C(C)C)C(C)C	·	·	·	4.3%	·	·
O=C1c2cccc3cccc(c23)C(=O)C1(O)O	·	·	3.8%	·	·	7.08µM*
CNC(=O)Oc1ccc2c(c1)[C@]1(C)CCN(C)[C@@H]1N2C	1.2%	-22.5%	0.0%	?	-16.0%	1.7%
O=C(NC1CCCCCC1)c1ccc([N+](=O)[O-])s1	·	-25.1%	44.7µM*	·	0.0%	4.4%
O=C(NCCNC(=O)c1ccccn1)c1ccc(Cl)cc1	-1.8%	-10.4%	-2.8%	0.4%	-8.9%	-0.7%
COc1cc(/C=N/n2c(C3CCCCC3)n[nH]c2=S)cc(Br)c1O	-25.8%	-34.0%	3.9%	-4.5%	7.1%	7.94µM*
Oc1ccc(CCc2n[nH]c(=S)n2-c2ccc(F)cc2)cc1	7.94µM*	-23.1%	10.7%	0.5%	1.8%	?
Cc1ccc(NC(=O)c2oc3ccccc3c2NC(=O)C23CC4CC(CC(C4)C2)C3)cc1	·	·	·	·	0.1%	-9.8%
CCOc1ccc(CN(CCC#N)C(=S)NC(=O)c2ccccc2)cc1	?	-32.4%	-3.7%	7.1%	0.9%	-26.5%
Cc1ccc(C2=NN(C(=O)c3cccs3)C(c3ccccc3O)C2)cc1 (stereo not drawn)	-0.5%	7.94µM*	4.1%	6.1%	-3.9%	-6.4%
COc1ccc(NC2CCN(C3CC(=O)N(c4ccc(F)c(Cl)c4)C3=O)CC2)cc1 (stereo not drawn)	2.5%	114.9%	6.31µM*	-24.7%	1.0%	-12.2%
CN(Cc1ccncc1)C1CC(=O)N(c2ccc(Cl)cc2)C1=O (stereo not drawn)	1.6%	-7.2%	50.1µM*	6.6%	?	1.6%
O=Cc1ccc(C(=O)OCC(=O)NC(=O)Nc2ccccc2F)cc1	·	28.2µM*	7.7%	·	·	3.9%
COC(=O)C(C)NC(=O)N1CCN(c2nnc(C)c3c(C)n(-c4ccc(Cl)cc4)nc23)CC1 (stereo not drawn)	·	·	·	·	25.0%	1.3%
Cc1ccc(NC(=O)NCCc2c(C)nn(C)c2C)c(Cl)c1	·	·	·	·	-3.3%	2.5%
O=C(Nc1cc(Sc2nc3ccccc3s2)cc([N+](=O)[O-])c1)c1ccccc1	4.8%	12.6µM*	38.5%	-5.3%	-13.9%	-7.6%
COc1ccc2nc(-c3cccc(N)c3)[nH]c2c1	22.4µM*	-8.9%	-9.0%	?	2.0%	-7.5%
